Legend:
Assay in all cases: DAPPL (digital affinity profiling via proximity ligation, sequencing); 10 mM Tris-HCl pH 7.5, 50 mM NaCl, 1 mM DTT, 4% glycerol, room temperature, 30 min; GST-TFs on glutathione beads, 16-mer random dsDNA library, 0.1% formaldehyde crosslink after washing; high values mean tight binding
FLI1 = molecular target: T1, FLI1 (Homo sapiens, UniProt Q01543 1-452); settings: protein: recombinant; tags: N-terminal GST; dsDNA, one strand shown
T1 sequence: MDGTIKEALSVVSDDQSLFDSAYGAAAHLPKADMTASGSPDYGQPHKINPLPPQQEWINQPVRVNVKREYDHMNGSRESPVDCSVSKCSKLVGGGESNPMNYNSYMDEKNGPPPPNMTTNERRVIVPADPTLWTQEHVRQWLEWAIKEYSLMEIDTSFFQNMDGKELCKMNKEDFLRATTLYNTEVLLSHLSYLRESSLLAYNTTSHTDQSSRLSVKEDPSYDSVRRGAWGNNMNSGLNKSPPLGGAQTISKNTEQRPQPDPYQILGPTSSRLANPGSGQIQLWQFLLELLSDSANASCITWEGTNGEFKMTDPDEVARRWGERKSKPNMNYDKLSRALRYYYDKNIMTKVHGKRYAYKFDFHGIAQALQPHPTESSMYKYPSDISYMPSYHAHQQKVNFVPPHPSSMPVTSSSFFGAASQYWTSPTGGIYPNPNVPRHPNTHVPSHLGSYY
In short: (§1)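 GST fusions of human transcription factors were expressed in yeast and captured with glutathione beads. Once given DNA barcodes and pooled alongside a tag-only sample, they were incubated for 30 min at room temperature with 200 nmole of a random double-stranded 16-mer DNA library in Tris/NaCl/DTT/glycerol buffer, then washed, crosslinked (0.1% formaldehyde), proximity-ligated, PCR-amplified and sequenced on an Illumina NextSeq500. The binding signal of each hexamer is its read frequency for a factor divided by its frequency for the tag-only sample.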

ELK1 = molecular target: T2, ELK1 (Homo sapiens, UniProt P19419 1-428); settings: protein: recombinant; tags: N-terminal GST; dsDNA, one strand shown
T2 sequence: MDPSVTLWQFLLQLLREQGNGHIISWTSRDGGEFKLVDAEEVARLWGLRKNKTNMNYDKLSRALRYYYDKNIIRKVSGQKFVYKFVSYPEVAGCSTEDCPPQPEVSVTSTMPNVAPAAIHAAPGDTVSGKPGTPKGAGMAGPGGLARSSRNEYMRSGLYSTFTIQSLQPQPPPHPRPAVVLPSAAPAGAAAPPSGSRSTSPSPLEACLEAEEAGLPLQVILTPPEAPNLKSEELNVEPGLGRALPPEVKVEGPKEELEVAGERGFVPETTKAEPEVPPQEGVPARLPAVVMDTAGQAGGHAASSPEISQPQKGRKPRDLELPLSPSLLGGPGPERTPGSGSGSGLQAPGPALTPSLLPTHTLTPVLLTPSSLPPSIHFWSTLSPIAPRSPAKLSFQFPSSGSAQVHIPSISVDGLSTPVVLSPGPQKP
In short: as §1

GABPA = molecular target: T3, GABPA (Homo sapiens, UniProt Q06546 1-454); settings: protein: recombinant; tags: N-terminal GST; dsDNA, one strand shown
T3 sequence: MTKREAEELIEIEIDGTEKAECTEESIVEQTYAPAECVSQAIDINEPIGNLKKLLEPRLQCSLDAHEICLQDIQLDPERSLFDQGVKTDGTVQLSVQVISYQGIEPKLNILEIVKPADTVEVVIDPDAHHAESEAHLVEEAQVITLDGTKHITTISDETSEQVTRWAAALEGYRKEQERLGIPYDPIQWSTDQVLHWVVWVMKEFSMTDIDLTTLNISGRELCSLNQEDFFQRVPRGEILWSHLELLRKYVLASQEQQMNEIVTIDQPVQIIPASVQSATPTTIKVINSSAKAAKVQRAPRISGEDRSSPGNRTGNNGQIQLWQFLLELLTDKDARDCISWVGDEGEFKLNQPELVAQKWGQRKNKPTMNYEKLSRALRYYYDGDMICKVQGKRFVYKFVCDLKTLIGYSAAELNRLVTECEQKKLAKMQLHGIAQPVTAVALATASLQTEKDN
In short: as §1

ERG = molecular target: T4, ERG (Homo sapiens, UniProt P11308 1-479); settings: protein: recombinant; tags: N-terminal GST; dsDNA, one strand shown
T4 sequence: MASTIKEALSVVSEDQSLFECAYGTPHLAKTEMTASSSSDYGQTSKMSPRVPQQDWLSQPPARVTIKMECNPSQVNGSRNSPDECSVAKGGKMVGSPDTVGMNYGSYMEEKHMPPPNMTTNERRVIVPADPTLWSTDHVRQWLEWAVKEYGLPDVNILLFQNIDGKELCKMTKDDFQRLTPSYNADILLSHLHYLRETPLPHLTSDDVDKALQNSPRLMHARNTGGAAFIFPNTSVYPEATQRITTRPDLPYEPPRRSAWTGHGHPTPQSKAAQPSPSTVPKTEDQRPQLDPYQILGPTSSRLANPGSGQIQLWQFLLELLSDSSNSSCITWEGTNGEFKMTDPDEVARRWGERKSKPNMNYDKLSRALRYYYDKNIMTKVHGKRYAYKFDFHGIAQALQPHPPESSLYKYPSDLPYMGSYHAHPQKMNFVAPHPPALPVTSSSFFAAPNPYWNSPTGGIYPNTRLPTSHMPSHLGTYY
In short: as §1

ELF1 = ELF1 (Homo sapiens, UniProt P32519 1-619); settings: protein: recombinant; tags: N-terminal GST; dsDNA, one strand shown
In short: as §1

EHF = molecular target: T5, EHF (Homo sapiens, UniProt Q9NZC4 1-300); settings: protein: recombinant; tags: N-terminal GST; dsDNA, one strand shown
T5 sequence: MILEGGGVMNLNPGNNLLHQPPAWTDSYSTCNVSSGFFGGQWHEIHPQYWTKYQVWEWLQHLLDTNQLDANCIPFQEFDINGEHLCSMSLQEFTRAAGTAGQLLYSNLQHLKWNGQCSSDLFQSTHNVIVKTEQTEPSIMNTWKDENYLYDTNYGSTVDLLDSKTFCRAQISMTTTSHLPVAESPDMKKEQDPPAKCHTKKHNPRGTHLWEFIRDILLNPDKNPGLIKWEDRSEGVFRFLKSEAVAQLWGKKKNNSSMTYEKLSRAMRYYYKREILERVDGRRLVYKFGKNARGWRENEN
In short: as §1

SPI1 = SPI1 (Homo sapiens, UniProt P17947 1-270); settings: protein: recombinant; tags: N-terminal GST; dsDNA, one strand shown
In short: as §1

SPIB = SPIB (Homo sapiens, UniProt Q01892 1-262); settings: protein: recombinant; tags: N-terminal GST; dsDNA, one strand shown
In short: as §1

ELK3 = molecular target: T6, ELK3 (Homo sapiens, UniProt P41970 1-407); settings: protein: recombinant; tags: N-terminal GST; dsDNA, one strand shown
T6 sequence: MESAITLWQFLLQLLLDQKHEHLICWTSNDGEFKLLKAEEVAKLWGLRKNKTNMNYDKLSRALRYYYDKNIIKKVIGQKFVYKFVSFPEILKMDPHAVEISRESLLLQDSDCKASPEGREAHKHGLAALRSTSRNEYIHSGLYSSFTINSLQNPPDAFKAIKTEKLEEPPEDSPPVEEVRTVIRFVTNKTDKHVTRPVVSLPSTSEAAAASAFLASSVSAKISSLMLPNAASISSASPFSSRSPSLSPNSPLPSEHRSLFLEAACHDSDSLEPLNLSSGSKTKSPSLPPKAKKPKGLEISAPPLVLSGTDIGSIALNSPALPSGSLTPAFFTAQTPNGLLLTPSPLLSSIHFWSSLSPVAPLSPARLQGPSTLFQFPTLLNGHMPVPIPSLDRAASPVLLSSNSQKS
In short: as §1

FEV = molecular target: T7, FEV (Homo sapiens, UniProt Q99581 1-238); settings: protein: recombinant; tags: N-terminal GST; dsDNA, one strand shown
T7 sequence: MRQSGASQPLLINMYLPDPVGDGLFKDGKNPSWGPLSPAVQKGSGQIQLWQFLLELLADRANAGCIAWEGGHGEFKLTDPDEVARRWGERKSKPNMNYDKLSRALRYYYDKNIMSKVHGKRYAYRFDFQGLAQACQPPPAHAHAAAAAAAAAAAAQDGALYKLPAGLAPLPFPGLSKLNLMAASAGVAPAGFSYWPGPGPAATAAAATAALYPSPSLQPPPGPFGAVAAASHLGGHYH
In short: as §1

ETV5 = ETV5 (Homo sapiens, UniProt P41161 1-510); settings: protein: recombinant; tags: N-terminal GST; dsDNA, one strand shown
In short: as §1

HSF1 = HSF1 (Homo sapiens, UniProt Q00613 1-529); settings: protein: recombinant; tags: N-terminal GST; chain copies: 3; dsDNA, one strand shown
In short: as §1

SPIC = molecular target: T8, SPIC (Homo sapiens, UniProt Q8N5J4 1-248); settings: protein: recombinant; tags: N-terminal GST; dsDNA, one strand shown
T8 sequence: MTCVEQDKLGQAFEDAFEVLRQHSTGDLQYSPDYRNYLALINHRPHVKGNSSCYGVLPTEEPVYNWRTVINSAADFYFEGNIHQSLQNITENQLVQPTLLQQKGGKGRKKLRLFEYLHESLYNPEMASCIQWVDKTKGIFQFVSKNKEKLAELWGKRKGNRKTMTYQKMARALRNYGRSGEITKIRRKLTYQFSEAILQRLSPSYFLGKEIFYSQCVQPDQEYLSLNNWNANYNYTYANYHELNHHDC
In short: as §1

ELF4 = ELF4 (Homo sapiens, UniProt Q99607 1-663); settings: protein: recombinant; tags: N-terminal GST; dsDNA, one strand shown
In short: as §1

ELK4 = molecular target: T9, ELK4 (Homo sapiens, UniProt P28324-2 1-405); settings: protein: recombinant; tags: N-terminal GST; dsDNA, one strand shown
T9 sequence: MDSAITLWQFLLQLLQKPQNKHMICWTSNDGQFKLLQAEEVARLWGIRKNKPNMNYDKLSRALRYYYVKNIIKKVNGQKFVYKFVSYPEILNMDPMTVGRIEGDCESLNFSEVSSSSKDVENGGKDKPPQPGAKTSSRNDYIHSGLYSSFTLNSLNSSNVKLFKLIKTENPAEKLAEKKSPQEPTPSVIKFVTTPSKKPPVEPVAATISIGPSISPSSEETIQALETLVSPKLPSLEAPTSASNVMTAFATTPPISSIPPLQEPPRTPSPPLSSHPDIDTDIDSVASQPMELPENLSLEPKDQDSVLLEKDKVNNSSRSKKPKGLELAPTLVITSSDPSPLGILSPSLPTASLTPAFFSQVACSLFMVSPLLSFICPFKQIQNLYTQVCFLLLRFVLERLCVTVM
In short: as §1

ETV2 = molecular target: T10, ETV2 (Homo sapiens, UniProt O00321 1-342); settings: protein: recombinant; tags: N-terminal GST; dsDNA, one strand shown
T10 sequence: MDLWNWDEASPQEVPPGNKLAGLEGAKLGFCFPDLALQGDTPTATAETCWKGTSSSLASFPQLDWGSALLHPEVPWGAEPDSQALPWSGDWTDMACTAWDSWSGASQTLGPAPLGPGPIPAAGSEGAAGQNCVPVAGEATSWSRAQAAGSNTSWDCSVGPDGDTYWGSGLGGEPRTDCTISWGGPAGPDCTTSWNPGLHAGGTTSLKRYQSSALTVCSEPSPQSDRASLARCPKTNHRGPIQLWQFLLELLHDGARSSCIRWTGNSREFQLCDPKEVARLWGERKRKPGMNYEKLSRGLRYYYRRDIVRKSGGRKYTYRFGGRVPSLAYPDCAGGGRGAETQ
In short: as §1

ELF3 = molecular target: T11, ELF3 (Homo sapiens, UniProt P78545 1-371); settings: protein: recombinant; tags: N-terminal GST; dsDNA, one strand shown
T11 sequence: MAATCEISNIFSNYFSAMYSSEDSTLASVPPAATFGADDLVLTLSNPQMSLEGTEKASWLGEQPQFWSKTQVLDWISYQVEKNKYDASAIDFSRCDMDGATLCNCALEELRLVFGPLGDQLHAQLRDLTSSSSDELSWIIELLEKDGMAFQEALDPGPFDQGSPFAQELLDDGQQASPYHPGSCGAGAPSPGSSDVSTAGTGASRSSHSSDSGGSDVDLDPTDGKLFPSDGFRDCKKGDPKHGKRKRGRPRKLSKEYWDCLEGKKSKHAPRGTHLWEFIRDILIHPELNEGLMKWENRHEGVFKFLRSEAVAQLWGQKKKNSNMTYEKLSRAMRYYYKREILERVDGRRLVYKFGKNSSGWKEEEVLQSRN
In short: as §1

CRX = CRX (Homo sapiens, UniProt O43186 1-299); settings: protein: recombinant; tags: N-terminal GST; dsDNA, one strand shown
In short: as §1

ETV1 = ETV1 (Homo sapiens, UniProt P50549 1-477); settings: protein: recombinant; tags: N-terminal GST; dsDNA, one strand shown
In short: as §1

Sequence of ETV1 (P50549 whole entry): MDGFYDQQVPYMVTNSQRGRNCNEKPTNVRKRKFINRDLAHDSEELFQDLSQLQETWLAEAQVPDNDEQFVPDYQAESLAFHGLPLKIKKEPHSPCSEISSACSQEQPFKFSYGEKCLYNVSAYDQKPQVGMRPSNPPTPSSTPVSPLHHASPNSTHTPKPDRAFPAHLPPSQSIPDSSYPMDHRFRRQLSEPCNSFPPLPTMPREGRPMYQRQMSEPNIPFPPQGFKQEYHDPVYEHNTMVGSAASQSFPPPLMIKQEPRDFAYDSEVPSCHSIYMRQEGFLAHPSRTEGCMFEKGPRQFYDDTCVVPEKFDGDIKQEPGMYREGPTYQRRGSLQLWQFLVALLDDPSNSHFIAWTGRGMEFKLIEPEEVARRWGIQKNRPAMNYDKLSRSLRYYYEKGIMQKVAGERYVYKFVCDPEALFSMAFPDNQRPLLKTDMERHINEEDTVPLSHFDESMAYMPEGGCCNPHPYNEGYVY
Sequence of ETV5 (P41161 whole entry): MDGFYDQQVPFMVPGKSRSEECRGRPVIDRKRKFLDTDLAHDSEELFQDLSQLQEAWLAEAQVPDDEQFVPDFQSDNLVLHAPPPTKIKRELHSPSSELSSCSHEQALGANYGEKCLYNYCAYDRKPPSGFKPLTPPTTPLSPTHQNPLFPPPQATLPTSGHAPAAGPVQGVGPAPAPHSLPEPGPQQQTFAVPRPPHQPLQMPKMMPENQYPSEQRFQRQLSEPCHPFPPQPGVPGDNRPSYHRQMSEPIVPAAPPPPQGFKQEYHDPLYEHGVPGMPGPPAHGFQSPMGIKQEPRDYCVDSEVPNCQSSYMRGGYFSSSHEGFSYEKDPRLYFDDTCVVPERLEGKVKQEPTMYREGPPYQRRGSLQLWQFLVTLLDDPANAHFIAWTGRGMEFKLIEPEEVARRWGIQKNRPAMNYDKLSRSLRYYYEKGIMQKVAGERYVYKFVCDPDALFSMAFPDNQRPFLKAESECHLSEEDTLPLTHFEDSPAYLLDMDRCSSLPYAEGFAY
Sequence of CRX (O43186 whole entry): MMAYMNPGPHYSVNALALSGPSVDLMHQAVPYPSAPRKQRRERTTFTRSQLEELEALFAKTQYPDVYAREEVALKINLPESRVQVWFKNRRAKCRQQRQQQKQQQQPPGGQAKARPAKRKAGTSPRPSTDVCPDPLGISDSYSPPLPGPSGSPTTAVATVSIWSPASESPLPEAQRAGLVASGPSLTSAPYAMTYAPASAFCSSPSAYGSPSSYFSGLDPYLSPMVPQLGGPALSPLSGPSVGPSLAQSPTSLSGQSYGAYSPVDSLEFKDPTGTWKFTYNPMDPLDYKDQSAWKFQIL
Sequence of ELF4 (Q99607 whole entry): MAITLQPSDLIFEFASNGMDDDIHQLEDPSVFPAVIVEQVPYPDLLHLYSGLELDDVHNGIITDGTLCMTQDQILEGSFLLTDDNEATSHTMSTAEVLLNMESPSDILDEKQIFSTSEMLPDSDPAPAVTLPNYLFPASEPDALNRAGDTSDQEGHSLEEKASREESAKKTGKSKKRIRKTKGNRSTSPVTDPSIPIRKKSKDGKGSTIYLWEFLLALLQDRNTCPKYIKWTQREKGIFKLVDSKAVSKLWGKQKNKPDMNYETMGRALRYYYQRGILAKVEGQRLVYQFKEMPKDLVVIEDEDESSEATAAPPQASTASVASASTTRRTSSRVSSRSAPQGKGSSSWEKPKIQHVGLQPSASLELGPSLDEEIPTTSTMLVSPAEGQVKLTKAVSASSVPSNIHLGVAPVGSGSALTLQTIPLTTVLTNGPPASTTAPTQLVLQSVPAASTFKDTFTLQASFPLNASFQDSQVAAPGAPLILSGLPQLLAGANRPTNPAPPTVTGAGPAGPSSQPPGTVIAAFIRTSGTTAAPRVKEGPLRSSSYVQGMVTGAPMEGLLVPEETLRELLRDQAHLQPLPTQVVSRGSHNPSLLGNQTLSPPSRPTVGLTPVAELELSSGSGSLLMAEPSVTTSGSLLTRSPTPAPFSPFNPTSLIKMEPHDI
Sequence of SPIB (Q01892 whole entry): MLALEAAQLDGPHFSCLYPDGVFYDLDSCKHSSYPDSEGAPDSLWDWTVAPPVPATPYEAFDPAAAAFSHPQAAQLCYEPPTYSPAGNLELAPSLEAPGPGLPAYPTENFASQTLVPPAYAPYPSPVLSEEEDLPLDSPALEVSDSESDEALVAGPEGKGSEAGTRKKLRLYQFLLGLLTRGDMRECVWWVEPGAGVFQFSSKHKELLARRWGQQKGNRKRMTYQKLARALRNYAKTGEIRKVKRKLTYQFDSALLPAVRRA
Sequence of ELF1 (P32519 whole entry): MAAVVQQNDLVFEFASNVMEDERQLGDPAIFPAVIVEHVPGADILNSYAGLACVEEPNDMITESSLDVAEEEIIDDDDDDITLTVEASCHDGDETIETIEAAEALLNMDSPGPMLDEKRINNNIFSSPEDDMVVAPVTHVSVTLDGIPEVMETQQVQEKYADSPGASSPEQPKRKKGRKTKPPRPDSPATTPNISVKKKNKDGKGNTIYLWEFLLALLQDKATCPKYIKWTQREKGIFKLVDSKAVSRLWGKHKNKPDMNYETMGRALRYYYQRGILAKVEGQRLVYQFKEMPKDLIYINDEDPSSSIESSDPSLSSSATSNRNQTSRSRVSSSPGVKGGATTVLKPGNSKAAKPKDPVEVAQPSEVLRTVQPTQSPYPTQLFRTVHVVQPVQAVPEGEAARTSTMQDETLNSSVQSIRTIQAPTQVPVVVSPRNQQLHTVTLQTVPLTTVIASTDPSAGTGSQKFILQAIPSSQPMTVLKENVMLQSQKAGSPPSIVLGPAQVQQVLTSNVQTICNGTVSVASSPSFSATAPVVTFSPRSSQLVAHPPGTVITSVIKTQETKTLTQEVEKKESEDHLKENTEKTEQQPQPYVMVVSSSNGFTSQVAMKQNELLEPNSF
Sequence of HSF1 (Q00613 whole entry): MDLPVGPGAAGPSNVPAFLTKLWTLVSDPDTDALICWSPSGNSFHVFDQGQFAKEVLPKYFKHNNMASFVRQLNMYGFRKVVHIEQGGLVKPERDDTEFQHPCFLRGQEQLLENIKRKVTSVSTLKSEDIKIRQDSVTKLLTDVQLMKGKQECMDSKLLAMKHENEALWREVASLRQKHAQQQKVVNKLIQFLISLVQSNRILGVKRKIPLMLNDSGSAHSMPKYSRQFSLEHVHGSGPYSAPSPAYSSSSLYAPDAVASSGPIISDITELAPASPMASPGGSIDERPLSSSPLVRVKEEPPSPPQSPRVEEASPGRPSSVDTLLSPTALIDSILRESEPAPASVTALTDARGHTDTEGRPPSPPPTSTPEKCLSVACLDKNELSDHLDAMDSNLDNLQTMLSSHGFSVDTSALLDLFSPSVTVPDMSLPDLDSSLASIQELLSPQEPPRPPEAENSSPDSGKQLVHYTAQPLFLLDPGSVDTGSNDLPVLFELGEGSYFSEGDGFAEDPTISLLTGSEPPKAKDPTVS

TTGGTA
binding signal (FLI1): 1.23 fold enrichment (6-mer frequency, TF over GST control)
binding signal (ELK1): 1.3 fold enrichment (6-mer frequency, TF over GST control)
binding signal (GABPA): 1.22 fold enrichment (6-mer frequency, TF over GST control)
binding signal (ERG): 1.13 fold enrichment (6-mer frequency, TF over GST control)
binding signal (ELF1): 1.19 fold enrichment (6-mer frequency, TF over GST control)
binding signal (EHF): 1.21 fold enrichment (6-mer frequency, TF over GST control)
binding signal (SPI1): 1.23 fold enrichment (6-mer frequency, TF over GST control)
binding signal (SPIB): 1.33 fold enrichment (6-mer frequency, TF over GST control)
binding signal (ELK3): 1.2 fold enrichment (6-mer frequency, TF over GST control)
binding signal (FEV): 1.17 fold enrichment (6-mer frequency, TF over GST control)
binding signal (ETV5): 1.23 fold enrichment (6-mer frequency, TF over GST control)
binding signal (HSF1): 1.16 fold enrichment (6-mer frequency, TF over GST control)
binding signal (SPIC): 1.2 fold enrichment (6-mer frequency, TF over GST control)
binding signal (ELF4): 1.25 fold enrichment (6-mer frequency, TF over GST control)
binding signal (ELK4): 1.34 fold enrichment (6-mer frequency, TF over GST control)
binding signal (ETV2): 1 fold enrichment (6-mer frequency, TF over GST control)
binding signal (ELF3): 1.25 fold enrichment (6-mer frequency, TF over GST control)
binding signal (CRX): 1.34 fold enrichment (6-mer frequency, TF over GST control)
binding signal (ETV1): 1.24 fold enrichment (6-mer frequency, TF over GST control)

Source: paper PMC7862700, “An all-to-all approach to the identification of sequence-specific readers for epigenetic DNA modifications on cytosine”
